This is an account of results in the supplement of paper PMC10121225.

Where a name gives a salt, the structure may show the parent alone.
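Note: immunostained co-cultures imaged by high-content microscopy, Z-score per plate against mean and SD of 0.1% DMSO wells, compounds added on differentiation day 18, analysed day 21.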

The subject of the experiment is hN + hpA co-culture (H1 iNGN2 human neurons + human primary astrocytes). The experiment can be described thus: presynaptic density (SYNAPSIN1 puncta per MAP2 neurite area), Z-score vs DMSO controls; higher = more presynaptic puncta (synapse-promoting). The note with it: 3 µM; 72 h.
For the molecule `Cc1cc(Nc2ncc(Cl)c(Nc3ccccc3S(=O)(=O)C(C)C)n2)c(OC(C)C)cc1C1CCNCC1`, the “presynaptic density (Z-score)” value worked out at 0.147.
As to `CC(C)(C)n1nc(-c2ccc(Cl)cc2)c2c(N)ncnc21`, the “presynaptic density (Z-score)” value is 0.793.
Take `COc1cc2ncnc(Nc3ccc(Cl)cc3F)c2cc1OC`: the “presynaptic density (Z-score)” value was -0.982.
In the case of `NC(=O)c1cnc(NC2CCCCC2N)nc1Nc1cccc(-n2nccn2)c1` (centres undefined), the “presynaptic density (Z-score)” value is -0.728.
Regarding `CN[C@@H](C)C(=O)N[C@H](C(=O)N1CCC[C@H]1C(=O)Nc1snnc1-c1ccccc1)C1CCCCC1`, the “presynaptic density (Z-score)” value is -0.107.
On to `O=C(Nc1cc(C(F)(F)F)cc(C(F)(F)F)c1)c1cc(Cl)ccc1O`, for which the “presynaptic density (Z-score)” value is -3.05.
For `O=c1oc2cc(O)ccc2s1`, the “presynaptic density (Z-score)” value is -0.113.
Consider `COc1ccccc1S(=O)(=O)Nc1ccc2c(c1)CN(C)C(=O)N2`, for which the “presynaptic density (Z-score)” value is 0.796.
For `O=C1NC(=O)/C(=C/c2cccc(C(F)(F)F)c2)S1`, the “presynaptic density (Z-score)” value is -1.18.
Turning to `CC#CCn1c(N2CCC[C@@H](N)C2)nc2c1c(=O)n(Cc1nc(C)c3ccccc3n1)c(=O)n2C` [Linagliptin], the “presynaptic density (Z-score)” value was 0.688.
Regarding `CCCS(=O)(=O)Nc1ccc(F)c(C(=O)c2c[nH]c3ncc(-c4ccc(Cl)cc4)cc23)c1F`, the “presynaptic density (Z-score)” value is -0.231.
To `O=S(=O)(c1ccccc1)c1cnc2c(N3CCNCC3)cccc2c1` belongs -0.943; to `Cc1ccccc1C(=O)Nc1ccc(C(=O)N2CCCC(O)c3cc(Cl)ccc32)c(C)c1` (centres undefined) [Tolvaptan], 0.77.
Regarding `CC(C)(C#N)c1cc(Cn2cncn2)cc(C(C)(C)C#N)c1`, the “presynaptic density (Z-score)” value was -0.628.
`CN(C)CCOc1ccc(/C(=C(/CCCl)c2ccccc2)c2ccccc2)cc1`: the “presynaptic density (Z-score)” value is -0.866.
As for `N#Cc1c(O)c2c(-c3ccc(-c4ccccc4O)cc3)csc2[nH]c1=O`, the “presynaptic density (Z-score)” value is -1.26.
Turning to `CCc1c2c(nc3ccc(O)cc13)-c1cc3c(c(=O)n1C2)COC(=O)[C@]3(O)CC`, the “presynaptic density (Z-score)” value was 0.761.
As for `Cc1ccc2nc(NC(=O)CSc3nc4c(c(=O)n3-c3ccccc3)SCC4)sc2c1`, the “presynaptic density (Z-score)” value is -0.234.
As for `Cc1ccc([C@@H]2O[C@H](CO)[C@@H](O)[C@H](O)[C@H]2O)cc1Cc1ccc(-c2ccc(F)cc2)s1` [Canagliflozin], the “presynaptic density (Z-score)” value was -0.473.
The figure for `Oc1nc(-c2ccc(C(F)(F)F)cc2)nc2c1CSCC2` is 0.167.
As to `O=c1ncccn1[C@@H]1O[C@H](CO)[C@@H](O)[C@H]1O` [Zebularine], the “presynaptic density (Z-score)” value is -0.579.
Take `OCCn1cc(-c2cnc3nnn(Cc4ccc5ncccc5c4)c3n2)cn1`: the “presynaptic density (Z-score)” value is -0.173.
As for `O=C(NOC[C@H](O)CO)c1ccc(F)c(F)c1Nc1ccc(I)cc1F`, the “presynaptic density (Z-score)” value was -0.369.
Take `COc1cc2c(cc1O)CC[C@@H]1[C@@H]2CC[C@]2(C)[C@@H](O)CC[C@@H]12` [2-Methoxyestradiol (2-MeOE2)]: the “presynaptic density (Z-score)” value was -0.808.
The figure for `Cc1c(C(=O)Nc2ccc(N3C[C@@H](C)O[C@@H](C)C3)nc2)cccc1-c1ccc(OC(F)(F)F)cc1` [LDE225 (NVP-LDE225,Erismodegib)] is 0.612.
The figure for `CC(C)c1cc(-c2n[nH]c(=O)n2-c2ccc3c(ccn3C)c2)c(O)cc1O` [Ganetespib (STA-9090)] is 2.03; for `CCC(CC)CC1(C(=O)Nc2ccccc2SC(=O)C(C)C)CCCCC1` [Dalcetrapib (JTT-705] it is -0.463; for `O=C1[C@H](Cc2ccc(O)cc2)N2C(=O)CCN(C(=O)NCc3ccccc3)[C@H]2CN1Cc1cccc2ccccc12` it is -0.969.
Consider `COc1c(O)cc2c(c1O)[C@@H]1O[C@H](CO)[C@@H](O)[C@H](O)[C@H]1OC2=O`, for which the “presynaptic density (Z-score)” value came out at 0.361.
On to `Cc1c(-c2ccc(O)cc2)n(Cc2ccc(OCCN3CCCCCC3)cc2)c2ccc(O)cc12` [Bazedoxifene HCl], for which the “presynaptic density (Z-score)” value is -0.982.
As to `CCN(CC)C(=O)/C(C#N)=C/c1cc(O)c(O)c([N+](=O)[O-])c1` [Entacapone], the “presynaptic density (Z-score)” value worked out at 0.44.
Turning to `C#Cc1cccc(Nc2ncnc3cc(OCCOC)c(OCCO)cc23)c1`, the “presynaptic density (Z-score)” value was -0.577.
To `CC1(C)CCC(c2ccc(Cl)cc2)=C(CN2CCN(c3ccc(C(=O)NS(=O)(=O)c4ccc(N[C@H](CCN5CCOCC5)CSc5ccccc5)c(S(=O)(=O)C(F)(F)F)c4)cc3)CC2)C1` belongs 0.29.
The figure for `CC(NC(=O)C(O)c1cc(F)cc(F)c1)C(=O)NC1C(=O)N(C)c2ccccc2-c2ccccc21` (centres undefined) is 0.0312; for `CCc1c2c(nc3ccc(OC(=O)N4CCC(N5CCCCC5)CC4)cc13)-c1cc3c(c(=O)n1C2)COC(=O)C3(O)CC` (centres undefined) [Irinotecan HCl Trihydrate_Selleck] it is -0.772; for `Cc1nc2c(-c3cnc(N)nc3)nc(N3CCOCC3)nc2n1C(C)C` it is 1.07.
On to `CCN(c1cc(-c2ccc(CN3CCOCC3)cc2)cc(C(=O)NCc2c(C)cc(C)[nH]c2=O)c1C)C1CCOCC1`, for which the “presynaptic density (Z-score)” value is -0.342.
For `CCC(=O)NCC[C@@H]1CCc2ccc3c(c21)CCO3`, the “presynaptic density (Z-score)” value was -1.53.
`NC(=O)c1ccc(I)c([N+](=O)[O-])c1`: the “presynaptic density (Z-score)” value is -1.09.
